# Results filed as inconclusive are left out. Active and inactive are the calls of the source. Unless noted, the call rests on the fitted dose curve; in most records, active means well fitted curve in the direction sought with a large enough effect in the repeat runs; inconclusive means weak or mixed curves; inactive means no such curve, though single readings can be large; an effect the other way counts as inactive or inconclusive.
# What was measured:
# [1] = Confirmation and Secondary Assay for Modulators of Hemoglobin Beta Chain Splicing at IVS2 654 locus (AID 910; active means well fitted curve in the direction sought with a large enough effect; an effect the other way counts as inactive or inconclusive;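 further: per-well total GFP intensity by laser scanning cytometry after 2-day treatment; % of control where 0% means no effect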)
# How it was run: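 HeLa cells stably carrying EGFP interrupted by mutant beta-globin IVS2-654 intron (CMV-driven) were treated with compound for 2 days at 37C; corrected splicing was scored as total peak GFP intensity per well (488 nm excitation, 500-520 nm emission).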
# [2] = Confirmation and Secondary Assay for Modulators of Hemoglobin Beta Chain Splicing at IVS2 705 locus (AID 930; active means well fitted curve in the direction sought with a large enough effect; an effect the other way counts as inactive or inconclusive;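 further: HeLa cells stably expressing the EGFP-705 splicing reporter; GFP fluorescence per well restored by corrected splicing of the IVS2-705 intron in EGFP; % of control where 0% means no effect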)
# How it was run: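 Splice-correction reporter: EGFP cDNA split by beta-globin intron 2 bearing the 705 mutation, stably in HeLa. Compound incubation 2 days, 37C; fluorescent objects 5-250 µm summed per well.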
# [3] = qHTS Assay for Lipid Storage Modulators (AID 1519; calls by dose curve; on activity change, negative = inhibition: on the % scale 0 is the no-effect control and ±100 the full control effect); conditions: Drosophila S3 cells, BODIPY lipid droplet/cell ratio, laser cytometry, cells loaded with oleic acid; for activity change, negative = inhibition: at 57.5 µM (top of the series)
# How it was run: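 Cells seeded at 5,000 per well were treated with compounds over a concentration series and loaded with oleic acid (400 uM, as added). Lipid droplet fluorescence (488 nm excitation, 500-530 nm channel) was read by laser-scanning cytometry and normalized to 20 uM Triacsin C.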
# [4] = molecular target: Cytochrome P450 2D6 (Homo sapiens) (UniProt P10635); test: Cytochrome P450 family 2 subfamily D member 6 (CYP2D6) small molecule antagonists: luciferase biochemical (cell-free) qHTS assay (AID 1645840); further: nearly all actives have a fitted effect of over 55% in size; further: potency means the concentration at half of the fitted maximal effect; on activity change, negative = inhibition: on the % scale 0 is the no-effect control and ±100 the full control effect
# How it was run: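 P450-Glo CYP2D6 system: proluciferin substrate converted by enzyme to luciferin, read by luminescence proportional to activity. Enzyme-substrate mix with compound 10 min at room temperature, then NADPH regeneration 1 h before detection reagent.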
# [5] = molecular target: Cytochrome P450 2C9 (Homo sapiens) (UniProt P11712); test: Cytochrome P450 family 2 subfamily C member 9 (CYP2C9) small molecule antagonists: luciferase biochemical (cell-free) qHTS assay (AID 1645842); further: nearly all actives have a fitted effect of over 55% in size; further: potency means the concentration at half of the fitted maximal effect; on activity change, negative = inhibition: on the % scale 0 is the no-effect control and ±100 the full control effect
# How it was run: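 P450-Glo CYP2C9 system: proluciferin substrate with enzyme in mix containing 0.4% BSA, 10 min at room temperature, then NADPH regeneration solution added and incubated 1 h at 37C. Detection reagent stopped reaction; luminescence read after 20 min as RLU.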
# [6] = measured here: cell count channel max response
# [7] = measured here: lipid channel max response
# Cytochrome P450 2D6 (Homo sapiens), sequence (P10635 whole entry, looked up): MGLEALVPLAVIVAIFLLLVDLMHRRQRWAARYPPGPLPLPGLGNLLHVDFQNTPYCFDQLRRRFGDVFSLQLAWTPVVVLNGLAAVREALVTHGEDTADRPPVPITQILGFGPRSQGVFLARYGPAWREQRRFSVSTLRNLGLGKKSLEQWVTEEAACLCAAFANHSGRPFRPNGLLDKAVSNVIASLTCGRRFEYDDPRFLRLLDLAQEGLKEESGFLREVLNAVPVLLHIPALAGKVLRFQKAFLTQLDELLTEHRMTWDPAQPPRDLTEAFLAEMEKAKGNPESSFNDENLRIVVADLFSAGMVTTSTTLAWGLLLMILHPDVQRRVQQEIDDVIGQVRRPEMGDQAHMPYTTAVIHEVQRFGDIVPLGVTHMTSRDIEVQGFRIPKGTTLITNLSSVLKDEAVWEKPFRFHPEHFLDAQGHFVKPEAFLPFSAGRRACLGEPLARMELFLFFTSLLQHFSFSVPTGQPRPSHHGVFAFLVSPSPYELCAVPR
# Cytochrome P450 2C9 (Homo sapiens), sequence (P11712 whole entry, looked up): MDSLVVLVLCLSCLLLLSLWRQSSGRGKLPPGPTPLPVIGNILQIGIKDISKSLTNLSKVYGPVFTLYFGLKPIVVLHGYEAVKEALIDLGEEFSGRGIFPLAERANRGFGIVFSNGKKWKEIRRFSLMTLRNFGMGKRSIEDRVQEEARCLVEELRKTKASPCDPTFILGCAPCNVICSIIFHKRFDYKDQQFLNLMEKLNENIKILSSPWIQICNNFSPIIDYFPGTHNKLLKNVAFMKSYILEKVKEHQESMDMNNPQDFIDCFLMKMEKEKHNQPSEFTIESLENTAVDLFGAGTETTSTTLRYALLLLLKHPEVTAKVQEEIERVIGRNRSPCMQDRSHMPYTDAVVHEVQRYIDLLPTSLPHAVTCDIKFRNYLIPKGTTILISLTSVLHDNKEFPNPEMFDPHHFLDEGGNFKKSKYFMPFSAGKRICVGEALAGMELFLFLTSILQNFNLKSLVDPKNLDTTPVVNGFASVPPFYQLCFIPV
compound,measurement,setting,value
C#C[C@@]1(O)CCC2C3CCc4cc(O)ccc4C3CC[C@@]21C (stereo partly drawn),Potency,[1],inactive
same,Potency,[2],inactive
same,"activity change, negative = inhibition",[3],6.48% (inactive)
same,max response,[3]; [6],1.86%
same,max response,[3]; [7],11.2%
CC(C)=CCCC(C)C1CC[C@@]2(C)C3=C(CC[C@@]12C)C1(C)CCC(O)C(C)(C)C1CC3 (stereo partly drawn),Potency,[1],inactive
same,Potency,[2],inactive
same,"activity change, negative = inhibition",[3],6.04% (inactive)
same,max response,[3]; [6],10.4%
same,max response,[3]; [7],15.7%
CCCCC1CCC(CCCC(C)CCC(=O)O)CC1 (stereo not drawn),Potency,[4],inactive
CC(=O)OCC(=O)[C@@]1(O)CCC2C3CC(C)C4=CC(=O)C=CC4(C)C3C(O)CC21C (stereo partly drawn),Potency,[1],inactive
same,Potency,[2],inactive
same,"activity change, negative = inhibition",[3],2.16% (inactive)
same,max response,[3]; [6],-9.81%
same,max response,[3]; [7],-3.93%
CCC(C)C(=O)OC1CC(C)C=C2C=CC(C)C(CCC3CC(O)CC(=O)O3)C21 (stereo not drawn),Potency,[1],inactive
same,Potency,[2],inactive
same,"activity change, negative = inhibition",[3],5.56% (inactive)
same,max response,[3]; [6],0.727%
same,max response,[3]; [7],5.38%
Cc1ccc(Cn2c(SCc3ccc(C(=O)N4CCCCCC4)cc3)nc3ccncc32)cc1,Potency,[4],7.56 µM (active)
c1ccc(Cn2c(-c3ccc(OC[C@H](C4CCNCC4)n4c(-c5ccccc5)nc5ccccc54)cc3)nc3ccccc32)cc1,Potency,[4],12 µM (active)
COc1ccccc1OCCn1c(NC(=O)c2ccccc2Cl)nc2ccccc21,Potency,[4],inactive
same,Potency,[5],3.79 µM (active)
COc1cc(C(c2c(C)[nH][nH]c2=O)c2c(C)[nH][nH]c2=O)ccc1OC(=O)c1cccc(C)c1,Potency,[4],inactive
same,Potency,[5],12 µM (active)
O=C(Cn1c(=O)n(-c2ccc(Cl)cc2)c(=O)c2oc3ccccc3c21)Nc1ccccc1,Potency,[4],0.849 µM (active)
same,Potency,[5],4.77 µM (active)
CCOC(=O)c1cc(S(=O)(=O)N2CCN(c3cc(Cl)ccc3C)CC2)[nH]n1,Potency,[4],26.8 µM (active)
same,Potency,[5],1.2 µM (active)
Cc1cccc2nc(-c3ccccn3)c(Nc3ccc(F)cc3)n12,Potency,[4],10.7 µM (active)
COc1ccccc1CNC(=O)CCC1N=C2c3ccccc3N=C(SCC(=O)NCCc3ccc(OC)c(OC)c3)N2C1=O (stereo not drawn),Potency,[4],inactive
same,Potency,[5],0.301 µM (active)
O=C(CSc1nc(-c2ccc(F)cc2)[nH]c1-c1ccc(F)cc1)Nc1ccc2c(c1)OCO2,Potency,[4],2.13 µM (active)
COc1ccc(Cn2c(CCC(=O)Nc3ccc(C)c(C)c3)nc3cccnc32)cc1,Potency,[4],inactive
same,Potency,[5],7.56 µM (active)
COc1ccc2cc(Br)ccc2c1,Potency,[4],inactive
Cc1cncn1CCc1nc2c3ccccc3nc(SCC(=O)Nc3cccc(Cl)c3)n2n1,Potency,[4],0.674 µM (active)
same,Potency,[5],0.425 µM (active)
CCOC(=O)c1sc(NC(=O)c2c(-c3ccccc3)c(-c3ccccc3)nn(C)c2=O)nc1C,Potency,[4],inactive
COCCn1c(SCC(=O)Nc2ccc(F)c(Cl)c2)nc2c(oc3ccccc32)c1=O,Potency,[4],2.39 µM (active)
same,Potency,[5],0.952 µM (active)
COc1ccccc1NC(=O)c1oc2ccccc2c1NC(=O)c1ccccc1C(F)(F)F,Potency,[4],inactive
same,Potency,[5],2.68 µM (active)
COc1ccc(NC(=O)Cn2cc(C(=O)c3cccs3)c3ccccc32)cc1,Potency,[4],2.68 µM (active)
Cc1cccc(NC(c2ccccc2C)c2ccc3ccc(C)nc3c2O)n1 (stereo not drawn),Potency,[4],inactive
same,Potency,[5],6.74 µM (active)
COc1ccc(-n2nc3c(N4CCCC(C(=O)NCc5ccccc5C)C4)nnc(C)c3c2C)cc1 (stereo not drawn),Potency,[4],4.77 µM (active)
same,Potency,[5],0.477 µM (active)
CCc1ccc(-n2c(SCc3cccc(F)c3)nc3[nH]ncc3c2=O)cc1,Potency,[4],12 µM (active)
CCCNC(=O)C1CCC(Cn2c(=O)c3sccc3n(CC(=O)NCc3ccccc3)c2=O)CC1 (stereo not drawn),Potency,[4],inactive
COc1ccc(C(=O)NC(c2ccc(Cl)cc2)c2cc(Cl)c3cccnc3c2O)cc1 (stereo not drawn),Potency,[4],inactive
CCOc1ccc(CCNC(=O)C2CCCN(c3nnc(C)c4c(C)n(-c5ccccc5)nc34)C2)cc1 (stereo not drawn),Potency,[4],4.77 µM (active)
same,Potency,[5],3.01 µM (active)
CC1=C(C(=O)Nc2ccccc2C)C(c2cccnc2)n2nc(SCc3ccccc3)nc2N1 (stereo not drawn),Potency,[4],inactive
same,Potency,[5],2.39 µM (active)
CCC(C)Nc1cc(C(=O)NC2CC3CCC(C2)N3c2ccc(C(=O)C3CC3)cn2)c(C)cc1C(N)=O (stereo not drawn),Potency,[4],inactive
same,Potency,[5],8.49 µM (active)
O=C(CSc1nnc(-c2cccc(F)c2)c(-c2cccc(F)c2)n1)NC1CCCCC1,Potency,[4],inactive
same,Potency,[5],1.51 µM (active)
NCCOCCOCCOCCOCCN1CCN(C(c2ccc(Cl)cc2)c2ccc(Cl)cc2)CC1,Potency,[4],6.74 µM (active)
Cc1ccc(-n2c(SCc3ccccc3C)nc3[nH]ncc3c2=O)cc1C,Potency,[4],12 µM (active)
same,Potency,[5],21.3 µM (active)
COc1ccc2c(CNCCc3ccccc3OC)c(C(=O)O)n(Cc3ccc(F)cc3Cl)c2c1,Potency,[4],12 µM (active)
same,Potency,[5],12 µM (active)
CCOC(=O)c1ccc(Nc2nc3nonc3nc2Nc2cccc(C)c2C)cc1,Potency,[4],10.7 µM (active)
CCOc1ccccc1NC(=O)Nc1nnc(N2CCCC(C)C2)s1 (stereo not drawn),Potency,[4],inactive
same,Potency,[5],10.7 µM (active)
CC(C)c1ccc(-n2ncc3c(=O)n(CC(=O)Nc4cc(F)ccc4Cl)cnc32)cc1,Potency,[4],inactive
same,Potency,[5],3.79 µM (active)
Cc1ccc(CSC2=Nc3ccccc3C3=NC(CC(=O)NCc4cccs4)C(=O)N23)cc1 (stereo not drawn),Potency,[4],6.74 µM (active)
same,Potency,[5],0.379 µM (active)
COc1cc(C(c2c(C)[nH][nH]c2=O)c2c(C)[nH][nH]c2=O)ccc1OC(=O)c1ccccc1F,Potency,[4],inactive
Cc1ccc(C2=Nc3ccccc3N(CC(=O)Nc3ccccc3F)C(=O)C2)cc1C,Potency,[4],2.39 µM (active)
same,Potency,[5],inactive
Cc1nc2c3ccccc3nc(NNC(=O)CCC(=O)N3CCN(c4ccc(F)cc4)CC3)n2n1,Potency,[4],inactive
same,Potency,[5],3.79 µM (active)

# Reference: PubChem BioAssay (NCATS)
